In PubChem BioAssay:
Activity calls are given as the source filed them.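 How the source made its calls: active means visually confirmed hit in the image check and inhibition above 20%; inconclusive means visually confirmed hit but inhibition not above 20%; inactive means no visual hit in the image check.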

Experiment: endothelial E-selectin expression blockers – imaging, HUVEC, immunofluorescence, MLSMR starter and 10KST1 sets, primary screen (AID 487);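 on inhibition: signal is fraction of cell area covered by stained E-selectin grains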;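 on nuclei count: 100% = median nuclei count of all wells on the same plate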
Settings: HUVEC TNFalpha-induced E-selectin immunofluorescence imaging, at 2 µM; inhibition: stronger effect = higher value; nuclei count: measured here: cell number, toxicity

| SMILES | nuclei count | inhibition |
| --- | --- | --- |
| Cc1nnc2n(-c3ccccc3)c(=O)c3c4c(sc3n12)CCCC4 | 122% | -54% (inactive) |
| Cc1c(NC(=O)c2ccc(=O)oc2)c(=O)n(-c2ccccc2)n1C | 119% | -22.2% (inactive) |
| Cc1nc2sc(C#N)c(N)c2c2c1CCCC2 | 96.3% | 0.2% (inactive) |
| Fc1ccc(-c2cnc[nH]2)cc1 | 109% | -88.1% (inactive) |
| CC(CCc1ccccc1)NCC(O)c1ccc(O)c(C(N)=O)c1 (stereo not drawn) | 107% | -7.9% (inactive) |
| CCOC(=O)c1ccc2nc(NC(NC(C)=O)(C(=O)OC)C(F)(F)F)sc2c1 (stereo not drawn) | 130% | -23.9% (inactive) |
| COc1cccc(N2C(=O)C(O)=C(C(C)=O)C2c2ccc(OC)c(OC)c2)c1 (stereo not drawn) | 106% | 34% (inactive) |
| CCCCOc1ccccc1C(=O)NCCCC(=O)O | 134% | -66.7% (inactive) |
| COc1ccc(CCn2c(=N)c(C#N)cc3c(=O)n4ccccc4nc32)cc1 | 105% | -65.9% (inactive) |
| O=C(NC1CCS(=O)(=O)C1)c1c(NC(=O)C2COc3ccccc3O2)sc2c1CCCC2 (stereo not drawn) | 143% | -35.3% (inactive) |
| Cc1nn(-c2ccccc2)c2c1C(=O)NC(=O)C(C)(C)C2 | 120% | -24.8% (inactive) |
| O=C(Nc1ccccn1)NC(C(F)(F)F)C(F)(F)F | 139% | -56% (inactive) |
| CCC(NC(=O)Nc1cc(OC)c(OC)c(OC)c1)(C(F)(F)F)C(F)(F)F | 141% | -82.9% (inactive) |
| COC(=O)C(NC(C)=O)(Nc1ccccn1)C(F)(F)F (stereo not drawn) | 121% | -61.1% (inactive) |
| CC1(C)CNC(=O)c2sc(N3CCOCC3)nc2C1 | 119% | -112% (inactive) |
| CCN1CCc2c(C#N)c(N3CCCCC3)nc(NCc3ccccc3)c2C1 | 112% | -51.6% (inactive) |
| CCOC(=O)CNC(=O)Nc1ccccc1C(=O)OC | 119% | 15.4% (inactive) |
| CCn1nc(NC(=O)c2cccnc2)c2cc3ccccc3nc21 | 133% | -29.4% (inactive) |
| Cn1c(=O)n(Cc2ccccc2)c(=O)c2c1nc(NCC1CCCO1)n2Cc1ccccc1 (stereo not drawn) | 102% | -41.8% (inactive) |
| COc1ccc2c(c1)n([O-])c1c([n+]2=O)CCC1 | 108% | -56.2% (inactive) |

| SMILES | nuclei count | inhibition |
| --- | --- | --- |
| COc1ccc2c(c1)[nH]c1c(=O)n(CC3CCCO3)cnc12 (stereo not drawn) | 133% | -39.2% (inactive) |
| CC(=O)c1c(OCC(=O)O)ccc2c(C)cc(=O)oc12 | 126% | -27.6% (inactive) |
| O=C1C2ON(c3ccccc3)C(c3cccnc3)C2C(=O)N1c1ccccc1 (stereo not drawn) | 130% | -28.2% (inactive) |
| CCCCCn1c2nc3ccccc3nc2c2c(=O)n(CC(C)C)cnc21 | 130% | -73.9% (inactive) |
| Cc1nc2c(o1)CCc1ccccc1C2O (stereo not drawn) | 99.8% | -16.2% (inactive) |
| Clc1ccc(-n2ncc3c(NCCCn4ccnc4)ncnc32)cc1 | 129% | -41.4% (inactive) |
| Nc1nnnn1/N=C/c1ccccn1 | 142% | -155% (inactive) |
| c1ccc(CN2CCN(c3ncnc4c3[nH]c3ccccc34)CC2)cc1 | 137% | -47.4% (inactive) |
| Cc1cc2c(c(=O)o1)C(Cc1ccccc1)C(C#N)=C(N)O2 (stereo not drawn) | 126% | -45.5% (inactive) |
| COc1cc(NC(=O)NC(C)(C(F)(F)F)C(F)(F)F)cc(OC)c1OC | 140% | -50% (inactive) |
| Cc1c(O)c(CN2CCCCC2)cc2c3c(c(=O)oc12)CCC3 | 130% | -1.4% (inactive) |
| CCOC(=O)c1[nH]c2ccc(Br)cc2c1NC(=O)CNC | 141% | -29% (inactive) |
| COc1ccc(CCn2c(=N)c(C(=O)NCc3ccco3)cc3c(=O)n4ccccc4nc32)cc1 | 108% | -63.3% (inactive) |
| CN(C)/C=C1\N=C(c2ccc(Cl)cc2Cl)OC1=O | 120% | -31.3% (inactive) |
| Cc1ccc(/C=N/n2nnnc2N)o1 | 133% | -8.1% (inactive) |
| COc1ccccc1N=Cc1nc(-c2ccccc2)oc1OC(C)=O | 132% | -86.5% (inactive) |
| Cc1ccc2[nH]c3c(N4CCOCC4)ncnc3c2c1 | 152% | -12.3% (inactive) |
| CC(=O)C1=C(O)C(=O)N(c2ccc(C(=O)O)cc2)C1c1ccccc1 (stereo not drawn) | 112% | -53.3% (inactive) |
| COc1ccccc1Nc1ncnc2c1cnn2-c1cccc(C)c1 | 133% | -38.9% (inactive) |
